Binding signal data for 1 sequence are collected here from article PMC7862700, “An all-to-all approach to the identification of sequence-specific readers for epigenetic DNA modifications on cytosine”.

Experiment in all cases: DAPPL (digital affinity profiling via proximity ligation, sequencing); 10 mM Tris-HCl pH 7.5, 50 mM NaCl, 1 mM DTT, 4% glycerol, room temperature, 30 min; GST-TFs on glutathione beads, 16-mer random dsDNA library, 0.1% formaldehyde crosslink after washing; high values mean tight binding
Test [1] deals with T1, FLI1 (Homo sapiens, UniProt Q01543 1-452).
T1 sequence: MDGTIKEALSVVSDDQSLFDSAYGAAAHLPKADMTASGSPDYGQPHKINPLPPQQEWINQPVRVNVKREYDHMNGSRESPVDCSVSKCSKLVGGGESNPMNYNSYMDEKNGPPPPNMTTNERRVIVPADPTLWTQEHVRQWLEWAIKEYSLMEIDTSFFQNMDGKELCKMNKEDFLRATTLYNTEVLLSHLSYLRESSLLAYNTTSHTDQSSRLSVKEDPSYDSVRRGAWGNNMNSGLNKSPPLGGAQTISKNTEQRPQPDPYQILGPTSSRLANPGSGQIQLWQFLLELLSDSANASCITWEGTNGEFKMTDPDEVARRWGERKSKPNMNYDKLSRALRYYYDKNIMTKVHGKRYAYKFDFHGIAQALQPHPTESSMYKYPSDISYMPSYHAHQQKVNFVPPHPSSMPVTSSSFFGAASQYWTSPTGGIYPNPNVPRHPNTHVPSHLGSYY
As to conditions: protein: recombinant; tags: N-terminal GST; dsDNA, one strand shown. The essentials:
(§1)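 Binding signal is given per hexamer as its read frequency for a factor divided by its frequency in the tag-only sample. GST-fused human transcription factors were expressed in yeast, captured on glutathione beads, barcoded with DNA and pooled with that sample, then incubated with 200 nmole of a 16-mer random double-stranded DNA library in Tris/NaCl/DTT/glycerol buffer for 30 min at room temperature. The pools were then washed, crosslinked, proximity-ligated, amplified by PCR and sequenced on an Illumina NextSeq500.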

The target in test [2] is T2, ELK1 (Homo sapiens, UniProt P19419 1-428).
T2 sequence: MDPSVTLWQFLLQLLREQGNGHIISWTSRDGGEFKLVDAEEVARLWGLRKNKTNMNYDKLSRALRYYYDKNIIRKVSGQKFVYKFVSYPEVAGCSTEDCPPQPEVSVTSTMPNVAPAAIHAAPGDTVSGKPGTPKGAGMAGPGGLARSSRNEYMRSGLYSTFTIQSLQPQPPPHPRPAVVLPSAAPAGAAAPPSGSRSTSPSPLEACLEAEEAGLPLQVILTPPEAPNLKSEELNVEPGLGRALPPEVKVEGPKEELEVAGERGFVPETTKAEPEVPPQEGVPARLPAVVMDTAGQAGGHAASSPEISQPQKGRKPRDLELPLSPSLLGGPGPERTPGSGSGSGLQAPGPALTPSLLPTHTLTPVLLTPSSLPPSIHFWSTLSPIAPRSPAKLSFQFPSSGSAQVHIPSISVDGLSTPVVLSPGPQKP
The conditions noted are these: protein: recombinant; tags: N-terminal GST; dsDNA, one strand shown. An outline of the steps:
as §1

The target of test [3] is T3, GABPA (Homo sapiens, UniProt Q06546 1-454).
T3 sequence: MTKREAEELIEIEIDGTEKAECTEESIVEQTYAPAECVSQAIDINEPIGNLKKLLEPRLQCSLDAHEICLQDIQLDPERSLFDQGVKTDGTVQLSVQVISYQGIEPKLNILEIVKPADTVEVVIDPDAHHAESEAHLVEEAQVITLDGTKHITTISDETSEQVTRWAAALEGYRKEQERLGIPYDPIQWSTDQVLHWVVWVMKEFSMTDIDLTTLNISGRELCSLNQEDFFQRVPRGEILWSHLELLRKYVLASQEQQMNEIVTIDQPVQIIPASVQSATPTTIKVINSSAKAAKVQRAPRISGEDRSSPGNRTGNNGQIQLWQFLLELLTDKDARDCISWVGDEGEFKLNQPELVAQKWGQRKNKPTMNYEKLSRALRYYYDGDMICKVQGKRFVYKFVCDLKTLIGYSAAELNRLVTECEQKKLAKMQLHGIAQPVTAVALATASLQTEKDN
As to conditions: protein: recombinant; tags: N-terminal GST; dsDNA, one strand shown. The essentials:
as §1

Test [4] has as its target T4, ERG (Homo sapiens, UniProt P11308 1-479).
T4 sequence: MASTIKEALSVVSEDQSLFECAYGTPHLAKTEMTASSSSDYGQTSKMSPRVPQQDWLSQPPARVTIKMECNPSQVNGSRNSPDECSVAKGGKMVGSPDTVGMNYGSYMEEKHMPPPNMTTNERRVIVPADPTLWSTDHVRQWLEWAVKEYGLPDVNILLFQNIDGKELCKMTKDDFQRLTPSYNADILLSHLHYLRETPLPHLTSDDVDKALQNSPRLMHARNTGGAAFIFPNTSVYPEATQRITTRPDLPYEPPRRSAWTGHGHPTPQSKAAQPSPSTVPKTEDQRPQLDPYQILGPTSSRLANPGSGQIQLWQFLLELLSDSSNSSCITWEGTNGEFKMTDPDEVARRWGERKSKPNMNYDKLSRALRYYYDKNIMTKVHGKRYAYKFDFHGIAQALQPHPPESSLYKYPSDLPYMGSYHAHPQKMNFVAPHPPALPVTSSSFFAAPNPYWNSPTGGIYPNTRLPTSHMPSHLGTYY
The conditions noted are these: protein: recombinant; tags: N-terminal GST; dsDNA, one strand shown. An outline of the steps:
as §1

The target of test [5] is ELF1 (Homo sapiens, UniProt P32519 1-619). The conditions noted are these: protein: recombinant; tags: N-terminal GST; dsDNA, one strand shown. The essentials:
as §1

In test [6] the target is T5, EHF (Homo sapiens, UniProt Q9NZC4 1-300).
T5 sequence: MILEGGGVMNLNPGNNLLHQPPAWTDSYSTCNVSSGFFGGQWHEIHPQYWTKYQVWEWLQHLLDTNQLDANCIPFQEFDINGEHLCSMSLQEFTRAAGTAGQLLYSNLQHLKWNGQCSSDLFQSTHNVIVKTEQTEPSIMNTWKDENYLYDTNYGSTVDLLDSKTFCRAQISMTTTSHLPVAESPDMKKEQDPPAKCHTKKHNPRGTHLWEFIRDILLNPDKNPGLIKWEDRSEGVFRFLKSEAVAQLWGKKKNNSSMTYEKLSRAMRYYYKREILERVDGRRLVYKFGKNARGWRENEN
The conditions noted are these: protein: recombinant; tags: N-terminal GST; dsDNA, one strand shown. The essentials:
as §1

Test [7] concerns the target SPI1 (Homo sapiens, UniProt P17947 1-270). The conditions noted are these: protein: recombinant; tags: N-terminal GST; dsDNA, one strand shown. An outline of the steps: as §1
In test [8] the target is SPIB (Homo sapiens, UniProt Q01892 1-262). As to conditions: protein: recombinant; tags: N-terminal GST; dsDNA, one strand shown. The essentials:
as §1

Test [9] has as its target T6, ELK3 (Homo sapiens, UniProt P41970 1-407).
T6 sequence: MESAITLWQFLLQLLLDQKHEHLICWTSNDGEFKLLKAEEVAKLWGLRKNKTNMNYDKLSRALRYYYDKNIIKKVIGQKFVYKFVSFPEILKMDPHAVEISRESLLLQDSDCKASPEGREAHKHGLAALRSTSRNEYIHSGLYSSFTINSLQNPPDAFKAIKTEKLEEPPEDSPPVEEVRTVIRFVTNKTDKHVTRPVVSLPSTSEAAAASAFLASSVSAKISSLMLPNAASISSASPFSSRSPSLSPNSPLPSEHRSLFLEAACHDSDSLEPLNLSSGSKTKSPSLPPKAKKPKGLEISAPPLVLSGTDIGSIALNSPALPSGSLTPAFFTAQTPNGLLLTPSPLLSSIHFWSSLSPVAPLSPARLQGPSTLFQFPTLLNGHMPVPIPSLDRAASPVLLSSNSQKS
As to conditions: protein: recombinant; tags: N-terminal GST; dsDNA, one strand shown. An outline of the steps:
as §1

Test [10] deals with T7, FEV (Homo sapiens, UniProt Q99581 1-238).
T7 sequence: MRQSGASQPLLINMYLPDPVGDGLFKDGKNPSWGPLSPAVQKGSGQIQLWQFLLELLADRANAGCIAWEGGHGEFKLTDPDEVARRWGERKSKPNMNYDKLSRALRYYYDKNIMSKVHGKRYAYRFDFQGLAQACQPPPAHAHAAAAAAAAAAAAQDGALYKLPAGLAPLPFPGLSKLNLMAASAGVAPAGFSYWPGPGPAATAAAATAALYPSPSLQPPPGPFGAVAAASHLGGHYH
The conditions noted are these: protein: recombinant; tags: N-terminal GST; dsDNA, one strand shown. An outline of the steps:
as §1

Test [11] addresses ETV5 (Homo sapiens, UniProt P41161 1-510). The conditions noted are these: protein: recombinant; tags: N-terminal GST; dsDNA, one strand shown. An outline of the steps:
as §1

In test [12] the target is HSF1 (Homo sapiens, UniProt Q00613 1-529). As to conditions: protein: recombinant; tags: N-terminal GST; chain copies: 3; dsDNA, one strand shown. The essentials:
as §1

Test [13] addresses T8, SPIC (Homo sapiens, UniProt Q8N5J4 1-248).
T8 sequence: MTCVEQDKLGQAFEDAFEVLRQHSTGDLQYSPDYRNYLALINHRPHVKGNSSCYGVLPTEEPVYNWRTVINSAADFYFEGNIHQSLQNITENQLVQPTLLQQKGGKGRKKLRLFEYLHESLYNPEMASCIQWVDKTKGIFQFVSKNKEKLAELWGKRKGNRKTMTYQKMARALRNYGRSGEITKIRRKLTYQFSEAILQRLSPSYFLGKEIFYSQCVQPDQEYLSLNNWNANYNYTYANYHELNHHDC
The conditions noted are these: protein: recombinant; tags: N-terminal GST; dsDNA, one strand shown. The essentials:
as §1

Test [14] deals with ELF4 (Homo sapiens, UniProt Q99607 1-663). The conditions noted are these: protein: recombinant; tags: N-terminal GST; dsDNA, one strand shown. An outline of the steps:
as §1

In test [15] the target is T9, ELK4 (Homo sapiens, UniProt P28324-2 1-405).
T9 sequence: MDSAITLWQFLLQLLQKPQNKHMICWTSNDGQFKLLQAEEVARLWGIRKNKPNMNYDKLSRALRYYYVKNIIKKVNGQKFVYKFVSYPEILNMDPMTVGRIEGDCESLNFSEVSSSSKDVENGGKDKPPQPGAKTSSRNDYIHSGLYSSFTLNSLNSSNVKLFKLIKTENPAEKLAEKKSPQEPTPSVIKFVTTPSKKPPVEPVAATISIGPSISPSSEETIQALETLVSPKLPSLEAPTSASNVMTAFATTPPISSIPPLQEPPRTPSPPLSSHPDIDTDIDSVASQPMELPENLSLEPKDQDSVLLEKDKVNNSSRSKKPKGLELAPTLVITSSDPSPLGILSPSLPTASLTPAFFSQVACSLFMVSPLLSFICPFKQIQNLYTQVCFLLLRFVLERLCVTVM
The conditions noted are these: protein: recombinant; tags: N-terminal GST; dsDNA, one strand shown. The essentials: as §1

In test [16] the target is T10, ETV2 (Homo sapiens, UniProt O00321 1-342).
T10 sequence: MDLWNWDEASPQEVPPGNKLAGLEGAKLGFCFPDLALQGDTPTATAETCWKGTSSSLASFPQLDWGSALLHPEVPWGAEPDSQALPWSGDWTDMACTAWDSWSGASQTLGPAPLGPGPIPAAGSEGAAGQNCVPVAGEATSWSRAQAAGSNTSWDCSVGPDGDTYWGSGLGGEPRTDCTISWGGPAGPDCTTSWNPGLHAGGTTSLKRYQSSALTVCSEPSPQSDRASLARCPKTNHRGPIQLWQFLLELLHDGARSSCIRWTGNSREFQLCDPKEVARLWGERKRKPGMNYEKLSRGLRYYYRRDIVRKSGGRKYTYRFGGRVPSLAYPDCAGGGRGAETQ
The conditions noted are these: protein: recombinant; tags: N-terminal GST; dsDNA, one strand shown. The essentials:
as §1

Test [17] concerns the target T11, ELF3 (Homo sapiens, UniProt P78545 1-371).
T11 sequence: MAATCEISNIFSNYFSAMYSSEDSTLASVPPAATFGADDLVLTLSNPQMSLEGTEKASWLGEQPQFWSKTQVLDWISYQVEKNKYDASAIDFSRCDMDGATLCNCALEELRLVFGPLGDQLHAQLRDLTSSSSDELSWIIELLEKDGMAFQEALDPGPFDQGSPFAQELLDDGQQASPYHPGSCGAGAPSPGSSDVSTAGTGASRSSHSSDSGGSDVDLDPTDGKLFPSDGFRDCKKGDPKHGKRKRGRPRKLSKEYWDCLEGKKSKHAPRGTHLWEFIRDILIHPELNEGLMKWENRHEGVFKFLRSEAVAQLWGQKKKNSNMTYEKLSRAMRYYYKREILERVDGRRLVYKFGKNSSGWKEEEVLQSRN
The conditions noted are these: protein: recombinant; tags: N-terminal GST; dsDNA, one strand shown. An outline of the steps:
as §1

Test [18] addresses CRX (Homo sapiens, UniProt O43186 1-299). The conditions noted are these: protein: recombinant; tags: N-terminal GST; dsDNA, one strand shown. The essentials: as §1
Test [19] has as its target ETV1 (Homo sapiens, UniProt P50549 1-477). As to conditions: protein: recombinant; tags: N-terminal GST; dsDNA, one strand shown. The essentials: as §1

Sequence of SPIB (Q01892 whole entry): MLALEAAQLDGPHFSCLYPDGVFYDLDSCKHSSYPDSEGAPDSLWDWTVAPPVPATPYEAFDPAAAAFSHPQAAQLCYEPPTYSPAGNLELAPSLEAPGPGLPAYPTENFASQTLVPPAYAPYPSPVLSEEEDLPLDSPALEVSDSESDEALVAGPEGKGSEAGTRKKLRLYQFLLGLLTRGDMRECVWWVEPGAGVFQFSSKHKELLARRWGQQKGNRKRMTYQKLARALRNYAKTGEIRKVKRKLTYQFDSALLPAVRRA
Sequence of ETV1 (P50549 whole entry): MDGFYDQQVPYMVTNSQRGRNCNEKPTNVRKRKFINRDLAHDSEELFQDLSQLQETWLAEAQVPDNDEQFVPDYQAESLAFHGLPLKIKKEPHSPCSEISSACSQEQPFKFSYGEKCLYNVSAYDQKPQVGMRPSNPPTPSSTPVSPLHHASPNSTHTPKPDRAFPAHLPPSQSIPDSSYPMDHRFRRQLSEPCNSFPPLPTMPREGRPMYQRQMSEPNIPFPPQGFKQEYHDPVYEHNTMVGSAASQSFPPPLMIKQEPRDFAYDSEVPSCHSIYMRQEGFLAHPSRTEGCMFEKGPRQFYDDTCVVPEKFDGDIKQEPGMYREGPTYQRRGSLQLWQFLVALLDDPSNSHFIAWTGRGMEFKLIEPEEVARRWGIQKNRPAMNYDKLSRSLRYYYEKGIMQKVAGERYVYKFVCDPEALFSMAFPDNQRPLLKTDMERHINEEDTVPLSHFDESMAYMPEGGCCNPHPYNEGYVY
Sequence of CRX (O43186 whole entry): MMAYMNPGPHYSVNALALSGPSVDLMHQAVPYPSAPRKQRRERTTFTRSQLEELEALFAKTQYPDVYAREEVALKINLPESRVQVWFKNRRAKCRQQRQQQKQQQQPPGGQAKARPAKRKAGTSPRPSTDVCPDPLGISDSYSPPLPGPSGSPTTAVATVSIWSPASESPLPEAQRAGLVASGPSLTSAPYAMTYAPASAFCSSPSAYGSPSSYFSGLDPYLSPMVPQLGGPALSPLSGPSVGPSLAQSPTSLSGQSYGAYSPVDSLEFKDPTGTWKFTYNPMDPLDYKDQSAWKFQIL
Sequence of ELF4 (Q99607 whole entry): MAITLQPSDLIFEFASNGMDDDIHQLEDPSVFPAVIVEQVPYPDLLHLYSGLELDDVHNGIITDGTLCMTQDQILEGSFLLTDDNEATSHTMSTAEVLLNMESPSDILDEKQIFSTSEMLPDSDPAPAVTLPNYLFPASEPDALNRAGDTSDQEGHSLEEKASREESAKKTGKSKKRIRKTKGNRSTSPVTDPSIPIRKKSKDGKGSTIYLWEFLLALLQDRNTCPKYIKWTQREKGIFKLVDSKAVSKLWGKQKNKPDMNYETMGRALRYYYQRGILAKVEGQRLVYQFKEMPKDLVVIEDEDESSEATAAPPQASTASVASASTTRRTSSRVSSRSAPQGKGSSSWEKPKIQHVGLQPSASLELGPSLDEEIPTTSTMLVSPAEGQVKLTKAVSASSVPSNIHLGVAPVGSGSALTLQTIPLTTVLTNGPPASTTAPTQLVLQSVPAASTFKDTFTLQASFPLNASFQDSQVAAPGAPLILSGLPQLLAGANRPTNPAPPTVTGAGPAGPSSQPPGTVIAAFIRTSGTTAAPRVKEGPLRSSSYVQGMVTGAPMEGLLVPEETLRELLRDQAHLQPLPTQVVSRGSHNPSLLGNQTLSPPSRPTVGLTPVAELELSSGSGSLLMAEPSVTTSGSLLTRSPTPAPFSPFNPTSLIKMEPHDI
Sequence of HSF1 (Q00613 whole entry): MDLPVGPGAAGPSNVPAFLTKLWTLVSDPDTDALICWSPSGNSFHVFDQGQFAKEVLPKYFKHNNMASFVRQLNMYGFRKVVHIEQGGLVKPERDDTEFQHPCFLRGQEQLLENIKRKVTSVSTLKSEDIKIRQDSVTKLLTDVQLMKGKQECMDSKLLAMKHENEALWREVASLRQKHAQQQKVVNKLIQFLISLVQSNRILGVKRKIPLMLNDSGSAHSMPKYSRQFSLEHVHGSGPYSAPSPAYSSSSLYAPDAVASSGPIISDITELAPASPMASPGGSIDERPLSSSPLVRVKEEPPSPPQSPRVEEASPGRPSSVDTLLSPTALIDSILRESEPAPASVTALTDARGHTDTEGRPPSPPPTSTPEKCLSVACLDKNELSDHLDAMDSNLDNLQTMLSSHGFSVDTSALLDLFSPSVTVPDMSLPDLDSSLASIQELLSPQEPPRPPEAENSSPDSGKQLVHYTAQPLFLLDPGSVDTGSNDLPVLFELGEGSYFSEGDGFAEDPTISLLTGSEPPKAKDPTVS
Sequence of ETV5 (P41161 whole entry): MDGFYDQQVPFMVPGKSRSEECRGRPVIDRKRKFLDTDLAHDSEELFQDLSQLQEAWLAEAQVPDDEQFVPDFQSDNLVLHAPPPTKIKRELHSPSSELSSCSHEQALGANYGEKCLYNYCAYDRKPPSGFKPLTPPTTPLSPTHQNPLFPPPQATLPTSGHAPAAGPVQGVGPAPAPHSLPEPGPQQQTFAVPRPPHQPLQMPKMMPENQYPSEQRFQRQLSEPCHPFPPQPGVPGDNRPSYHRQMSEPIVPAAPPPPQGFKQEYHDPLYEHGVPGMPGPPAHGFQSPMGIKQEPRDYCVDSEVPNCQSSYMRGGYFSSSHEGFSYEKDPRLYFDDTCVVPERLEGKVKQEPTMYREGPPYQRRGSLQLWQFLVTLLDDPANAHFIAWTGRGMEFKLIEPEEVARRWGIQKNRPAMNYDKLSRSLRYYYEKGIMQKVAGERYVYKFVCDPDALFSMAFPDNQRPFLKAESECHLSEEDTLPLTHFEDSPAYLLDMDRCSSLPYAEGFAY
Sequence of ELF1 (P32519 whole entry): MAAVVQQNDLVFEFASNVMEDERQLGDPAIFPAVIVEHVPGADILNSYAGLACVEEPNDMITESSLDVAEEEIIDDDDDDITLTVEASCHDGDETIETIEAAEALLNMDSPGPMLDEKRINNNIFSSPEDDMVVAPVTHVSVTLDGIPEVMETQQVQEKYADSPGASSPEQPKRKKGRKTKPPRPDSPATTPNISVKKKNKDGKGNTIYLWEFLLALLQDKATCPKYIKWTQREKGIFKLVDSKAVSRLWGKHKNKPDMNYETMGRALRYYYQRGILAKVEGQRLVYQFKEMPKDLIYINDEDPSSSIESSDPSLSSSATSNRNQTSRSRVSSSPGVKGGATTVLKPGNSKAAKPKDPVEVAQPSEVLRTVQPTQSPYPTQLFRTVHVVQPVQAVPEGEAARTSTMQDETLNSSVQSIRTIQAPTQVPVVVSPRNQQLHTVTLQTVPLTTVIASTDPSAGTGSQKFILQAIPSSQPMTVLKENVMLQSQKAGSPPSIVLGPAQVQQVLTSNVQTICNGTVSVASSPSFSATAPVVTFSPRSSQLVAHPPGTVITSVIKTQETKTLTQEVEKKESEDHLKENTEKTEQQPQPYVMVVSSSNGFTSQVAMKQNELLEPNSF

Regarding TCTGGG, the binding signal in [1] is 1.1 fold enrichment (6-mer frequency, TF over GST control); in test [2], 1.06 fold enrichment (6-mer frequency, TF over GST control); in [3] it was 1.06 fold enrichment (6-mer frequency, TF over GST control); in test [4] it was 1.04 fold enrichment (6-mer frequency, TF over GST control); in test [5] it was 1.18 fold enrichment (6-mer frequency, TF over GST control); in test [6], 1.09 fold enrichment (6-mer frequency, TF over GST control). For the same sequence, the binding signal in test [7] was 1.12 fold enrichment (6-mer frequency, TF over GST control); in [8], 1.02 fold enrichment (6-mer frequency, TF over GST control); in test [9], 1.28 fold enrichment (6-mer frequency, TF over GST control); in [10], 1.13 fold enrichment (6-mer frequency, TF over GST control); in test [11], 1.13 fold enrichment (6-mer frequency, TF over GST control); in test [12], 1.4 fold enrichment (6-mer frequency, TF over GST control). In addition, the binding signal in [13] was 1.11 fold enrichment (6-mer frequency, TF over GST control); in test [14], 1.08 fold enrichment (6-mer frequency, TF over GST control); in test [15] it was 1.22 fold enrichment (6-mer frequency, TF over GST control); in [16], 1.19 fold enrichment (6-mer frequency, TF over GST control); in test [17] it was 1.12 fold enrichment (6-mer frequency, TF over GST control); in test [18], 1.1 fold enrichment (6-mer frequency, TF over GST control). Moreover, the binding signal in [19] is 1.04 fold enrichment (6-mer frequency, TF over GST control).
